PubChem BioAssay (NCATS)
Records with an inconclusive call do not appear. Calls of active or inactive are those of the source. Calls come from the whole dose curve; as a rule, active = well fitted curve in the direction sought with a large enough effect; inconclusive = small, poorly fitted or top-dose-only effect, or another doubt; inactive = no such curve, though single readings can be large; an effect the other way counts as inactive or inconclusive.

Tests used:
[1] = Quantitative High-Throughput drug screen in 47 multiple myeloma cell lines against the NCATS MIPE library collection: LP1_DSMZ cell viability assay (AID 1918982); note: nearly all actives have a fitted effect of over 35% in size
Outline: (§1)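 ATP-based CellTiter-Glo luminescence after 48 h drug exposure (37 °C, 5% CO2) of 500 myeloma cells per well. DMSO-only wells set 100% viability, media-only wells 0%; MIPE 4.0 library added by pin tool.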

[2] = Quantitative High-Throughput drug screen in 47 multiple myeloma cell lines against the NCATS MIPE library collection: KMS34_JCRB cell viability assay (AID 1918985); note: nearly all actives have a fitted effect of over 40% in size
Outline: as §1

[3] = Quantitative High-Throughput drug screen in 47 multiple myeloma cell lines against the NCATS MIPE library collection: OCIMY7_PLB cell viability assay (AID 1918987); settings: OCI-MY7 myeloma viability, CellTiter-Glo ATP, 48 h; viability (% of DMSO): at 45.8 µM (top of the series); note: nearly all actives have a fitted effect of over 65% in size
Outline: as §1

[4] = Quantitative High-Throughput drug screen in 47 multiple myeloma cell lines against the NCATS MIPE library collection: OCIMY5_PLB cell viability assay (AID 1918988); note: nearly all actives have a fitted effect of over 65% in size
Outline: as §1

[5] = Quantitative High-Throughput drug screen in 47 multiple myeloma cell lines against the NCATS MIPE library collection: SKMM1_PLB cell viability assay (AID 1919863); settings: SKMM1 myeloma viability, CellTiter-Glo ATP, 48 h; viability: stronger effect = lower value; note: nearly all actives have a fitted effect of over 35% in size
Outline: as §1

[6] = Quantitative High-Throughput drug screen in 47 multiple myeloma cell lines against the NCATS MIPE library collection: U266_ATCC cell viability assay (AID 1919864); note: nearly all actives have a fitted effect of over 35% in size
Outline: as §1

[7] = Quantitative High-Throughput drug screen in 47 multiple myeloma cell lines against the NCATS MIPE library collection: XG6_PLB cell viability assay (AID 1919865); note: nearly all actives have a fitted effect of over 40% in size
Outline: as §1

[8] = Quantitative High-Throughput drug screen in 47 multiple myeloma cell lines against the NCATS MIPE library collection: XG1_PLB cell viability assay (AID 1919866); note: nearly all actives have a fitted effect of over 35% in size
Outline: as §1

[9] = Quantitative High-Throughput drug screen in 47 multiple myeloma cell lines against the NCATS MIPE library collection: VP6_DJ cell viability assay (AID 1919867); note: nearly all actives have a fitted effect of over 40% in size
Outline: as §1

[10] = Quantitative High-Throughput drug screen in 47 multiple myeloma cell lines against the NCATS MIPE library collection: PE2_PLB cell viability assay (AID 1919869); note: nearly all actives have a fitted effect of over 35% in size
Outline: as §1

[11] = Quantitative High-Throughput drug screen in 47 multiple myeloma cell lines against the NCATS MIPE library collection: PCM6_Riken cell viability assay (AID 1919870); note: nearly all actives have a fitted effect of over 30% in size
Outline: as §1

[12] = Quantitative High-Throughput drug screen in 47 multiple myeloma cell lines against the NCATS MIPE library collection: RPMI8226_ATCC cell viability assay (AID 1919871); note: nearly all actives have a fitted effect of over 30% in size
Outline: as §1

[13] = Quantitative High-Throughput drug screen in 47 multiple myeloma cell lines against the NCATS MIPE library collection: OPM2_DSMZ cell viability assay (AID 1919872); note: nearly all actives have a fitted effect of over 30% in size
Outline: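 Approved and investigational drugs from MIPE 4.0 were added by pin tool to 500 cells per well. After 48 hours at 37C, ATP-based CellTiter-Glo luminescence indicated remaining viability.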

[14] = Quantitative High-Throughput drug screen in 47 multiple myeloma cell lines against the NCATS MIPE library collection: KMS11_JCRBsus cell viability assay (AID 1919873); note: nearly all actives have a fitted effect of over 50% in size
Outline: as §1

[15] = Quantitative High-Throughput drug screen in 47 multiple myeloma cell lines against the NCATS MIPE library collection: KMS28BM_JCRB cell viability assay (AID 1919874); note: nearly all actives have a fitted effect of over 35% in size
Outline: as §1

[16] = target: Cytochrome P450 3A4 (Homo sapiens) (UniProt P08684); experiment: qHTS for inhibitors of CYP3A4 against the NCATS DSHEA and TCM libraries (AID 1919971)
Cytochrome P450 3A4 (Homo sapiens), sequence (P08684 whole entry, looked up, canonical isoform): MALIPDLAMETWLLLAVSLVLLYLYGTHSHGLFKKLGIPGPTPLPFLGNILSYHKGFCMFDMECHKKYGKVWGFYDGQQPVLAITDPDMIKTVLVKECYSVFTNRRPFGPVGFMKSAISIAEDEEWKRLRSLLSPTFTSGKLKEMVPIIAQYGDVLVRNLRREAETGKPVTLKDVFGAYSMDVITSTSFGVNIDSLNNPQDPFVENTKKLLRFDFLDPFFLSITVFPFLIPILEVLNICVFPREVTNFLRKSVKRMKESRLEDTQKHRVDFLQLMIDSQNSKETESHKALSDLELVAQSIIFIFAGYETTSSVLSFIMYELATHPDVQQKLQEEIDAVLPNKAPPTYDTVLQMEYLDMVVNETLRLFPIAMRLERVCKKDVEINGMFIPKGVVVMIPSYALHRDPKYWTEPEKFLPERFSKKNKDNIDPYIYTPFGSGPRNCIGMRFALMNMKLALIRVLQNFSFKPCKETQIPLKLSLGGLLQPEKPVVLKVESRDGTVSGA
Outline: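 Concentration-response screening with isoform-matched pro-luciferin substrates. The CYP reaction was initiated by NADPH regenerating solution and ran 30-45 min in darkness at room temperature.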

[17] = Quantitative High-Throughput drug screen in 47 multiple myeloma cell lines against the NCATS MIPE library collection: UTMC2_PLB cell viability assay (AID 1919868); settings: CellTiter-Glo ATP luminescence, 48 h; viability (% of DMSO control): at 45.8 µM (top of the series); note: nearly all actives have a fitted effect of over 55% in size
Outline: as §1

[18] = Quantitative High-Throughput drug screen in 47 multiple myeloma cell lines against the NCATS MIPE library collection: KMS28PE_JCRB cell viability assay (AID 1918983); note: nearly all actives have a fitted effect of over 35% in size
Outline: as §1

[19] = Quantitative High-Throughput drug screen in 47 multiple myeloma cell lines against the NCATS MIPE library collection: L363_DSMZ cell viability assay (AID 1918984); note: nearly all actives have a fitted effect of over 40% in size
Outline: as §1

[20] = Quantitative High-Throughput drug screen in 47 multiple myeloma cell lines against the NCATS MIPE library collection: OPM1_PLB cell viability assay (AID 1918989); note: nearly all actives have a fitted effect of over 40% in size
Outline: as §1
Potency is the fitted concentration of half-maximal effect.

O=C1c2c(O)cccc2[C@@H]([C@@H]2O[C@H](CO)[C@@H](O)[C@H](O)[C@H]2O)c2cc(CO)cc(O)c21
inactive: Potency [1] | Potency [2] | Potency [3] | Potency [4] | viability [5] 153% | Potency [6] | Potency [7] | Potency [8] | Potency [9] | Potency [10] | Potency [11] | Potency [12] | Potency [13] | Potency [14] | Potency [15]
active: Potency [16] 25.1 µM

CN(C)CC[C@H](c1ccc(Cl)cc1)c1ccccn1
active: Potency [8] 6.62 µM
inactive: Potency [1] | Potency [2] | Potency [17] | Potency [10] | Potency [11] | Potency [13]

C=C1C(=O)O[C@H]2[C@@H]1CCC(C)=CCC[C@@]1(C)O[C@@H]21
active: Potency [18] 7.43 µM | Potency [19] 9.35 µM | Potency [2] 2.09 µM | Potency [3] 0.526 µM | Potency [4] 4.18 µM | Potency [20] 4.69 µM | Potency [5] 16.6 µM | Potency [7] 5.9 µM | Potency [8] 2.64 µM | Potency [9] 4.18 µM | Potency [17] 4.69 µM | Potency [10] 3.32 µM | Potency [11] 3.32 µM | Potency [13] 5.9 µM | Potency [14] 3.32 µM | Potency [15] 7.43 µM

CC(C)n1cnc2c(NCCc3ccc(O)cc3)nc(-c3csc4ccccc34)nc21
active: Potency [1] 16.6 µM | Potency [2] 20.9 µM | Potency [3] 7.43 µM | Potency [4] 1.66 µM | Potency [5] 20.9 µM | Potency [6] 2.35 µM | Potency [7] 3.72 µM | Potency [8] 3.72 µM | Potency [9] 8.33 µM | Potency [17] 10.5 µM | Potency [11] 10.5 µM

COc1cc(O)c2c(c1)C1OC1C[C@H](O)[C@H](O)C(=O)C=CC[C@H](C)OC2=O (some centres undefined)
active: Potency [18] 5.9 µM | Potency [19] 2.35 µM | Potency [2] 2.35 µM | Potency [3] 0.372 µM | Potency [4] 3.72 µM | Potency [20] 5.26 µM | Potency [5] 4.69 µM | Potency [6] 4.69 µM | Potency [7] 4.69 µM | Potency [8] 2.64 µM | Potency [9] 1.66 µM | Potency [17] 10.5 µM | Potency [11] 2.35 µM | Potency [12] 3.72 µM | Potency [13] 2.64 µM | Potency [15] 3.72 µM

CC(C)OC(=O)[C@H](C)N[P@](=O)(OC[C@H]1O[C@@H](n2ccc(=O)[nH]c2=O)[C@](C)(F)[C@H]1O)Oc1ccccc1
inactive: Potency [1] | Potency [2] | Potency [20] | viability [5] 127% | Potency [6] | Potency [11] | Potency [12] | Potency [13] | Potency [14] | Potency [15]

O=c1c(O)c(-c2ccc(O)c(O)c2)oc2cc(O)ccc12
active: Potency [1] 23.5 µM | Potency [2] 18.7 µM | Potency [3] 6.62 µM | Potency [4] 20.9 µM | Potency [20] 18.7 µM | Potency [7] 18.7 µM | Potency [8] 13.2 µM | Potency [9] 14.8 µM | Potency [17] 13.2 µM | Potency [10] 14.8 µM | Potency [13] 23.5 µM

O=C(O)CCCCCC(=O)NN=C1CCCC1
inactive: Potency [1] | Potency [20] | viability [5] 119% | Potency [6] | Potency [8] | Potency [9] | Potency [10] | Potency [11] | Potency [12] | Potency [13] | Potency [14] | Potency [15]

CNC(=O)c1cccc(-c2ccc3c(N4CCOC[C@H]4C)nc(N4CCOC[C@H]4C)nc3n2)c1
active: Potency [18] 0.0187 µM | Potency [19] 0.0118 µM | Potency [2] 0.059 µM | viability (% of DMSO) [3] 66.1% | Potency [4] 5.9 µM | Potency [20] 0.105 µM | Potency [5] 0.0662 µM | Potency [6] 0.469 µM | Potency [7] 0.0833 µM | Potency [8] 0.0118 µM | Potency [9] 0.0132 µM | Potency [17] 0.059 µM | Potency [10] 0.0833 µM | Potency [11] 0.118 µM | Potency [13] 0.105 µM

CC(=O)NC(CS)C(=O)O (centres undefined)
inactive: Potency [1] | Potency [2] | Potency [20] | Potency [7] | Potency [8] | Potency [9] | Potency [10] | Potency [11] | Potency [12] | Potency [15]

COc1ccnc2[nH]cc(C(=O)C(=O)N3CCN(C(=O)c4ccccc4)C[C@@H]3C)c12
inactive: Potency [1] | Potency [20] | viability [5] 120% | Potency [6] | Potency [7] | Potency [8] | Potency [17] | Potency [11] | Potency [12] | Potency [13] | Potency [14]

Cc1noc(-c2ccc(CSCCC(=O)O)cc2)c1NC(=O)OC(C)c1ccccc1Cl (centres undefined)
inactive: Potency [1] | Potency [2] | viability [5] 124% | Potency [6] | Potency [7] | Potency [8] | Potency [9] | Potency [17] | Potency [10] | Potency [11] | Potency [12] | Potency [13] | Potency [14] | Potency [15]
